Experimental data reported in PubChem BioAssay (NCI).
The panel holds about 83,000 compounds, 20% with a hit somewhere; the sample as a whole holds those more often.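 Cell lines were cultured in 96-well plates, exposed to a single compound concentration, and assessed for percent growth 48 hours later.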 Values without a mark were called inactive. Active and inactive are the calls of the source.

System: HOP-62 NSCLC
Assay: NCI-60 one-dose screen, 48 h (100 = growth as untreated, 0 = no growth, -100 = all killed)
Settings: 10 µM unless noted
Experimental: Growth inhibition of the HOP-62 human Non-Small Cell Lung tumor cell line is measured as a screen for anti-cancer activity. Cells are grown in 96 well plates and exposed to the test compound for 48 hours. Compounds are tested at a single concentration, which is 10^-5 M for most compounds. The reported endpoint is percent growth (GI% or GIPRCNT), where numbers from 0 - 100% represent growth inhibition, and numbers from -100% - 0 represent cell death. For example, a value of 40 represents 60% growth inhibition. A value of 0 means no net growth occurred over the course of the experiment. A value of -40 indicates 40% of cells at the beginning of the experiment died by the end of the experiment. A value of -100 means all cells are dead at the end of the experiment.
NCI-60 Human Tumor Cell Lines Screen was performed using the standard one-dose NCI protocol, which is described in more detail at https://dtp.cancer.gov/discovery_development/nci-60/default.htm.
Compounds with GIPRCNT values below 10 were considered active. Activity score was based on GIPRCNT using the following formula: […]
Score is 0 for GIPRCNT values of 100 or above, 50 for GIPRCNT values of 0, and 100 for GIPRCNT values of -100.

Row | Structure (SMILES) | growth
1 | Cn1cc(-c2ccc3ncc(-c4ccc(CC(=O)Nc5cc(C(C)(C)C)nn5C)cc4)cc3c2)cn1 | 17.6% [30 µM]
2 | CCOC(=O)c1c(C)[nH]c(C(=O)CCC(=O)OC)c1C | 98.7%
3 | O=C1c2ccccc2C2(c3ccc(O)cc3)c3ccccc3Oc3cccc1c32 (stereo not given) | 31.5%
4 | CCCCCCNc1cc(C)nc2ccc(OC)cc12 | 73.1%
5 | N=C(N)c1ccc(-c2ccc(-c3ccc(Cl)cc3Cl)o2)cc1 | -12.1% (active)
6 | CCN(CC)CCOC(=O)N1c2ccccc2Sc2ccccc21 | 88.7%
7 | Cc1nc(Nc2ccc(NC(=S)Nc3ccccc3)cc2)c2ccccc2n1 | 118%
8 | COc1cc2c(c(OC)c1OC)C(=O)/C(=C/c1cc(C)c(O)c(C)c1)S2 | 46.5%
9 | Nc1nc(I)c2ncn(C3OC(CO)C(O)C3O)c2n1 (stereo not given) | 95.8%
10 | Cc1nn(Cc2ccccc2)cc1C(=O)Nc1sc2c(c1C(N)=O)CCC(=O)C2 | 84.6%
11 | Nc1c(C(=O)c2ccccc2)nnc2ncnn12 | 97%
12 | COc1ccc(C2CC(c3cnccn3)=NN2)cc1OC (stereo not given) | 111%
13 | C#CC[C@H](N)C(=O)O | 94.4% [20 µM]
14 | O=C(Oc1ccc([N+](=O)[O-])cc1)c1ccc(CBr)cc1 | 139%
15 | COc1ccc(-n2sc(=O)n(Cc3ccc(COC(=O)C(C)c4ccc(CC(C)C)cc4)cc3)c2=O)cc1 (stereo not given) | 66.8%
16 | CC(C)c1ccc(NC(=O)Cc2ccc(Nc3ncnc4cc(-c5cnn(CCN(C)C)c5)ccc34)cc2)cc1 | -0.67% [30 µM] (active)
17 | COc1ccc(-c2cc(-c3cc(OC)ccc3OC)[nH]c(=O)c2C#N)cc1 | 48.1%
18 | CCNCCNc1cc(-c2ccc(F)cc2)c(C#N)c2nc3ccccc3n12 | 75.6%
19 | Nc1ccc(S(=O)(=O)Nc2ccsc2-c2nc(-c3ccccc3)no2)cc1 | 35.8%
20 | COc1ccc(C(=O)/C=C/C23c4ccccc4C(c4ccccc42)C2C(=O)NC(=O)C23)cc1 (stereo not given) | 96.4%

Row | Structure (SMILES) | growth
21 | CC(=O)NCC(=O)Nc1ccc(-c2nnc3ccccn23)nc1.CC(=O)NCC(=O)Nc1ccc(-c2nnc3ccccn23)nc1.[Pt+2] | 101%
22 | C=C1c2c(C)nn(-c3ccc(N)cc3)c2N(C)C23CC1C1(C)c4c(C)nn(-c5ccc(N)cc5)c4N(C)C(C)(CC12)C3 (stereo not given) | 88.3%
23 | Cc1ccc(S(=O)(=O)N(CC[C@@H]2C[C@H]2c2cc3ccccc3o2)C(=O)NC2CCCCC2)cc1 | 93.1%
24 | CN(C)c1ccc(/C=C/c2c(F)cccc2F)cc1 | 74.4%
25 | O=C1CCC(N2C(=O)c3cccc(NCCCC4CCN(CCNC(=O)c5cc6c(o5)C(=O)c5ccccc5C6=O)CC4)c3C2=O)C(=O)N1 (stereo not given) | -52.9% (active)
26 | N#Cc1c(NC(=O)c2ccc(Br)cc2)sc2c1CCCC2 | 46.4%
27 | CN(CCCCCCCCNc1ccnc2ccccc12)Cc1ccc(-c2ccc(-c3ccc(C#N)cc3)s2)cc1 | -11.2% (active)
28 | O=c1ccn(C2OC(F)(CO)C(O)C2F)c(=O)[nH]1 (stereo not given) | 82.7%
29 | CCOC(=O)c1cnn2c(-c3ccc(Cl)cc3)nc(NCc3ccccc3)nc12 | 93.5%
30 | Oc1ccccc1-c1nc2ccccn2c1NCCN1CCOCC1 | 76.8%
31 | COc1ccc2c(c1)/C(=C\c1sc(=S)[nH]c1O)C(C(=O)O)=N2 | 116%
32 | O=C(/C=C/c1ccccc1)c1ccc2ccccc2c1 | 96.5%
33 | C=C(C=O)C1CCC2(C(=O)O)CCC3(C)C(CCC4C5(C)CCC(O)C(C)(C)C5CCC43C)C12 (stereo not given) | 14.8%
34 | NC(N)=N/N=C/CO | 105%
35 | Cc1cc(Cc2cc(C)cc(C(C)(C)C)c2O)c(O)c(C(C)(C)C)c1 | 68.3%
36 | CCN(CC)CCOC(=O)Nc1ccccc1Cl | 102%
37 | Cc1csc(NC(=O)c2sc3nc(-c4cccs4)ccc3c2N)n1 | 90.4%
38 | Cc1cc(-c2ccc(N(C)C)cc2)c2sc(=O)[nH]c2n1 | 70.2%
39 | CNC(=O)c1cc(Oc2ccc3nc(Nc4cc(Cl)cc(Cl)c4)ccc3c2)ccn1 | 72.1%
40 | Oc1[nH]c2ccccc2c1/C=c1/cc2c(c(-c3ccc(F)cc3)n1)=Nc1ccccc1-2 | -47.3% (active)
